Phenotypically active data for 39 molecules are collected here from the supplement of paper PMC7411054.

Structures can show the parent of a compound that is named as a salt. A number with no mark means an inactive call.

The subject of the first assay is A549-TUBA1B-RELA. Nature of the assay: phenotypically active (imaging signature differs from DMSO and reproducible) at any of 0.3-9 uM (binary (1 = active, 0 = inactive)); higher = active. Particulars: treatment time: 24 h. The procedure, abridged: (§1)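 Four wells per concentration (0.3, 1, 3 or 9 µM) were treated for 24 h in each of fifteen gene-edited reporter lines from A549, HepG2 and WPMY1 cells, then imaged live. After normalising live-cell features to solvent control wells, deviation was defined as ≥3 of 4 wells lying past the 95th percentile of control Euclidean distances. Reproducibility was defined as a median replicate Pearson correlation above the 95th percentile of non-replicates. Both had to hold for phenotypic activity.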
In the case of `Cc1ccc(O)c([C@H](CCN(C(C)C)C(C)C)c2ccccc2)c1` [Tolterodine L-tartrate], the phenotypically active is 0.

For `O=c1cc(-c2ccccc2)oc2cc(O)cc(O)c12` [Chrysin], the phenotypically active was 0.

Take `COc1cc2nccc(Oc3ccc(NC(=O)C4(C(=O)Nc5ccc(F)cc5)CC4)cc3)c2cc1OC`: the phenotypically active was 1 (active).

As to `CC(C)c1nc(CN(C)C(=O)N[C@H](C(=O)N[C@@H](Cc2ccccc2)C[C@H](O)[C@H](Cc2ccccc2)NC(=O)OCc2cncs2)C(C)C)cs1` [ritonavir], the phenotypically active is 0.

Consider `CC[C@H](CO)Nc1nc(Nc2cccc(-c3ccccn3)c2)c2ncn(C(C)C)c2n1` [(R)-DRF053 dihydrochloride], for which the phenotypically active is 0.

Regarding `CN1c2ccc([N+](=O)[O-])cc2N=C(c2ccc(C(=O)O)cc2)c2cc3c(cc21)C(C)(C)CCC3(C)C`, the phenotypically active was 1 (active).

For the molecule `COc1ccc(CCc2nc3cc(-c4c(C)noc4C)ccc3n2C[C@H](C)N2CCOCC2)cc1Cl`, the phenotypically active was 0.

As for `CCOC(=O)c1c2c3c(cccc3[nH]c1=O)C(=O)c1ccccc1-2`, the phenotypically active was 0.

On to `CCN1/C(=C/C(C)=O)Sc2ccc(O)cc21`, for which the phenotypically active is 0.

Turning to `CC(C)(C)n1nc(-c2ccc(Cl)cc2)c2c(N)ncnc21`, the phenotypically active was 1 (active).

On to `O=S(=O)(c1cccc2cnccc12)N1CCNCC1`, for which the phenotypically active was 1 (active).

Take `CC(C)c1c(C(=O)Nc2ccccc2)c(-c2ccccc2)c(-c2ccc(F)cc2)n1CC[C@@H](O)C[C@@H](O)CC(=O)O` [atorvastatin]: the phenotypically active was 0.

In another assay the test system is HepG2-ACTB-RAB5A. Described as above. Particulars: treatment time: 24 h. The procedure, abridged: as §1
`O=C(CCCCCCC(=O)Nc1ccc([C@H]2O[C@@H](CSc3nc(-c4ccccc4)c(-c4ccccc4)o3)C[C@@H](c3ccc(CO)cc3)O2)cc1)NO` [Tubacin]: the phenotypically active is 0.

`CC1CNCCN1S(=O)(=O)c1cccc2cnccc12` (stereo unspecified) [H-7 dihydrochloride]: the phenotypically active is 0.

As for `COc1cc(OC)c2c(=O)[nH]c(-c3cc(C)c(OCCO)c(C)c3)nc2c1` [apabetalone], the phenotypically active was 1 (active).

For the molecule `CC1(CN2CCC(n3c(=O)[nH]c4ccccc43)CC2)OCc2ccccc2-n2cccc21` (stereo unspecified), the phenotypically active is 0.

For the molecule `N#Cc1ccc2ncnc(NCCc3ccccc3)c2c1` [Senexin A], the phenotypically active is 0.

For `Nc1ccc(N=Nc2ccccc2)c(N)n1` [phenazopyridine], the phenotypically active is 0.

On to `O=C(CCCCCCC(=O)NO)NO`, for which the phenotypically active is 1 (active).

For `CC(C)(C)c1ccc(C(O)CCCN2CCC(C(O)(c3ccccc3)c3ccccc3)CC2)cc1` (stereo unspecified) [terfenadine], the phenotypically active is 1 (active).

Turning to `COc1ccccc1C(=O)Nc1cc2c(cc1N1CCCC1)n(C)c(=O)n2C`, the phenotypically active is 0.

On to `CCC(=O)N1CCOc2c(cc(-c3ccc(OC)c(OC)c3)cc2OC[C@H]2CCCN(C)C2)C1`, for which the phenotypically active is 1 (active).

In the case of `CCc1nc(-c2cccc(C)c2)c(-c2ccnc(NC(=O)c3ccccc3)c2)s1`, the phenotypically active is 1 (active).

`Cc1ccc(S(=O)(=O)n2c(N)nc3ccccc32)cc1`: the phenotypically active is 1 (active).

As to `Cc1ccc(NC(=O)c2cccc(C(C)(C)C#N)c2)cc1Nc1ccc2ncn(C)c(=O)c2c1`, the phenotypically active is 1 (active).

With `Cn1cc(-c2cnc3ccc4ccc(CS(=O)(=O)NCc5ccccn5)cc4c(=O)c3c2)cn1`, the phenotypically active was 0.

In the case of `O=C1c2c(O)cccc2Cc2cccc(O)c21` [anthralin], the phenotypically active is 0.

Regarding `COc1cc2c(cc1OC)-c1c/c(=N/c3c(C)cc(C)cc3C)n(C)c(=O)n1CC2` [Trequinsin hydrochloride], the phenotypically active was 1 (active).

Consider `O=C(Nc1ccncc1)c1cc([N+](=O)[O-])ccc1Cl`, for which the phenotypically active was 1 (active).

`Nc1ncnc2c1c(-c1ccc(Oc3ccccc3)cc1)nn2C1CCCC1`: the phenotypically active is 0.

Consider `O=C(Nc1ccc(CN2CCOCC2)cc1)c1ccc(-c2cccc(Cl)c2)o1`, for which the phenotypically active was 0.

With `O=C(/C=C/c1ccc2ccccc2n1)c1ccncc1`, the phenotypically active is 1 (active).

Turning to `CNCC[C@H](Oc1cccc2ccccc12)c1cccs1` [duloxetine], the phenotypically active was 0.

As for `CNC(=O)c1cc(Oc2ccc(NC(=O)Nc3ccc(Cl)c(C(F)(F)F)c3)c(F)c2)ccn1` [regorafenib], the phenotypically active was 1 (active).

For the molecule `NC(=O)[C@@H](CCC(F)(F)F)N(Cc1ccc(-c2ncon2)cc1F)S(=O)(=O)c1ccc(Cl)cc1` [avagacestat], the phenotypically active is 1 (active).

For `CCC(C)(C)C(=O)O[C@H]1C[C@@H](C)C=C2C=C[C@H](C)[C@H](CC[C@@H]3C[C@@H](O)CC(=O)O3)[C@H]21` [Simvastatin], the phenotypically active was 1 (active).

For the molecule `Nc1cc(N)c(N)cc1N` [FAK Inhibitor 14], the phenotypically active was 0.

`Cc1ccc(S(=O)(=O)c2ccc([N+](=O)[O-])o2)cc1`: the phenotypically active is 1 (active).

In the case of `Fc1ccccc1Nc1nc2nonc2nc1Nc1ccccc1F`, the phenotypically active was 0.

In the case of `Cc1ccc(O)c([C@H](CCN(C(C)C)C(C)C)c2ccccc2)c1` [Tolterodine L-tartrate], the phenotypically active is 0.

As to `O=c1cc(-c2ccccc2)oc2cc(O)cc(O)c12` [Chrysin], the phenotypically active is 0.

For `COc1cc2nccc(Oc3ccc(NC(=O)C4(C(=O)Nc5ccc(F)cc5)CC4)cc3)c2cc1OC`, the phenotypically active was 0.

In the case of `CC(C)c1nc(CN(C)C(=O)N[C@H](C(=O)N[C@@H](Cc2ccccc2)C[C@H](O)[C@H](Cc2ccccc2)NC(=O)OCc2cncs2)C(C)C)cs1` [ritonavir], the phenotypically active is 0.

For the molecule `CC[C@H](CO)Nc1nc(Nc2cccc(-c3ccccn3)c2)c2ncn(C(C)C)c2n1` [(R)-DRF053 dihydrochloride], the phenotypically active is 1 (active).

As to `CN1c2ccc([N+](=O)[O-])cc2N=C(c2ccc(C(=O)O)cc2)c2cc3c(cc21)C(C)(C)CCC3(C)C`, the phenotypically active is 0.

Consider `COc1ccc(CCc2nc3cc(-c4c(C)noc4C)ccc3n2C[C@H](C)N2CCOCC2)cc1Cl`, for which the phenotypically active is 1 (active).

On to `CCOC(=O)c1c2c3c(cccc3[nH]c1=O)C(=O)c1ccccc1-2`, for which the phenotypically active was 0.

Regarding `CCN1/C(=C/C(C)=O)Sc2ccc(O)cc21`, the phenotypically active was 1 (active).

For `CC(C)(C)n1nc(-c2ccc(Cl)cc2)c2c(N)ncnc21`, the phenotypically active is 1 (active).

On to `O=S(=O)(c1cccc2cnccc12)N1CCNCC1`, for which the phenotypically active is 1 (active).

With `CC(C)c1c(C(=O)Nc2ccccc2)c(-c2ccccc2)c(-c2ccc(F)cc2)n1CC[C@@H](O)C[C@@H](O)CC(=O)O` [atorvastatin], the phenotypically active is 1 (active).
